Molecules are shown by their SMILES. About 80 (0.02%) of roughly 330,000 compounds were called active. Calls follow the shape of the dose curve; as a rule, active = well fitted activation curve with a large enough effect; inconclusive = small, poorly fitted or top-dose-only effect; inactive = flat fitted curve, though single readings scatter. The entries come from a sample that favours actives as a whole. Where a call stands in place of a potency, no number is given.
Potency is read from the fitted curve at half-maximal effect.

For this experiment, the target named is Beta-2 adrenergic receptor (Homo sapiens) (UniProt P07550). Put plainly: qHTS assay of beta-arrestin-biased ligands of beta2-adrenergic receptor. Also: nearly all actives have a fitted effect of over 65% in size. The note with it: beta-arrestin recruitment to beta2AR, cell-based reporter; series mostly up to 46.1 µM. An excerpt: NIH Molecular Libraries Probe Production Network [MLPCN]
Chain of Beta-2 adrenergic receptor (Homo sapiens) (P07550 whole entry, looked up): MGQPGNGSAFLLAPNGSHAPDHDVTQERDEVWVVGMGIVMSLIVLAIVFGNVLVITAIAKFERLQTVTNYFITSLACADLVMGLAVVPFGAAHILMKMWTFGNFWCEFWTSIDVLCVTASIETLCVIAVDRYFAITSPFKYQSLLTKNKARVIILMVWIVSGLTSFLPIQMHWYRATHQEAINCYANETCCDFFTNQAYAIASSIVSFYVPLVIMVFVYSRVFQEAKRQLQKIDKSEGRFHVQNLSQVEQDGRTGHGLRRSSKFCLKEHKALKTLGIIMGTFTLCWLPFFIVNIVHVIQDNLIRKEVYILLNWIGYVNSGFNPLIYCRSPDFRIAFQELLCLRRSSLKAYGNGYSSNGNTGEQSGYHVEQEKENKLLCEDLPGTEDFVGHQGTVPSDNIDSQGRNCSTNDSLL
NIH Chemical Genomics Center [NCGC]
PI: Bryan Roth and Bob Lefkowitz
The concept of biased agonism is an emerging concept of molecular pharmacology which proposes that seven transmembrane receptors (7TMRs) or G protein-coupled receptors (GPCRs), exist in multiple signaling conformations and complexes and that ligands (either agonists or antagonists) can induce signaling biased responses for distinct signal transduction cascades.
Furthermore, accumulating evidence over the last decade has drawn attention to a novel function of beta-arrestins as signal transducers that scaffold various signaling molecules upon activation of 7TMRs. […] This beta-arrestin-biased signaling presumably leads to distinct physiological outcomes from those by G protein activation.
Additionally, the active receptor conformations which […] on this beta-arrestin signaling are likely different from those activating G protein signaling
The goal of this screening project will be to discover and optimize novel beta-arrestin-biased ligands for beta2-AR signaling. A luminescent cell-based assay for beta2-AR-mediated agonism, known as the Tango assay, has been validated in which ligand binding of a recombinant beta2-AR and subsequent recruitment of a recombinant beta-arrestin lead to the release of the transcriptional activator tTA, which upregulates transcription of a tTA-responsive luciferase gene. […] Compounds were screened as a concentration-titration series that ranged from 46 microM to 0.6 nM.
NCGC Assay Protocol Summary:
Tango cells were dispensed into white, solid, tissue-culture-treated 1536-well plates at 1500 cells/well in DMEM, containing 1% fetal bovine serum (FBS). Then, 23 nL of compounds or DMSO were delivered to each well using a pin tool. Plates were incubated at 37 degrees C, 5% CO2 for 18 hr. Then 2.5 uL luminescent substrate mix (in-house prepared: 150 mM Tris-Cl, pH 7.6, 3 mM MgCl2, 1% Triton X-100, 5 mM DTT, 0.5 mM CoA, 0.15 mM ATP, 0.44 mM D-luciferin, final concentrations) was added to each well. Plates were then incubated for 15 minutes at room temperature, and subsequently measured on a ViewLux plate reader for luminescent signal using a clear filter with a 10 second exposure and 2x binning. The %Activity was determined from the corrected luminescence values.
Concentration-response curves were fitted to the signals arising from the resulting luminescence. The concentration-effect curves were then classified based on curve quality (r2), response magnitude and degree of measured activity, and compounds were subsequently categorized based on their curve class.
Keywords: biased agonism, beta2-AR, beta-arrestin, GPCR, 7TMR, Tango, luminescence, MLSMR, MLPCN, NIH Roadmap, qHTS, NCGC
`Cc1nn(-c2ccccc2)c(NC(=O)c2cccs2)c(-c2ccc(Cl)cc2)c1=O`: the Potency entry was “inactive”.

As for `COC(=O)c1sc(NC(=O)COC(=O)C2CCC2)c(C(=O)OC)c1C`, the Potency entry is “inactive”.

As for `NC1=NC2(CCCCC2)N(c2ccc(F)cc2F)C(N)=N1`, the Potency result is “inactive”.

For the compound `CC12C(=O)N(c3ccccc3)C(=O)C1C(c1ccccc1)N1CCCN12` (stereo unspecified), the Potency result was “inactive”.

As for `COC(=O)[C@H](CC(C)C)NC(=O)N1CCCCC1C` (stereo partly specified), the Potency result is “inactive”.

Take `CSc1nnc(C2CCCN(CC(=O)Nc3ccccc3N3CCOCC3)C2)n1C(C)C` (stereo unspecified): the Potency result is “inactive”.

As to `CCOC(=O)Cc1ncccc1C(=O)Nc1ccc(OC(F)(F)F)cc1`, the Potency entry was “inactive”.

As to `COC(=O)c1cccc(NC(=O)CN2CCC(NC(=O)c3cc(OC)c(OC)c(OC)c3)CC2)c1`, the Potency result is “inactive”.

On to `COC(=O)c1sc(SC)c(S(=O)(=O)C(C)C)c1N/N=C(\C#N)S(=O)(=O)c1ccccn1`, for which the Potency result is “inactive”.

Regarding `COc1nc(N=C(N)N)nc2c(C)cccc12`, the Potency result is “inactive”.

Turning to `Oc1ccc(N=Cc2sc3ccccc3c2Cl)cc1`, the Potency is 13 µM (active).

In the case of `O=C(Oc1ccc(Br)cc1C(=S)N1CCOCC1)c1cccc([N+](=O)[O-])c1`, the Potency entry is “inactive”.

`CC(C(=O)N1CCOCC1)N1c2cccc3cccc(c23)S1(=O)=O` (stereo unspecified): the Potency entry was “inactive”.

As for `CCOC(=O)c1c(-c2cccc(N)c2)cn2ccccc12`, the Potency entry is “inactive”.

For `O=C(O)c1cccnc1Sc1ncnc2sc3c(c12)CCC3`, the Potency entry was “inactive”.

As for `O=C(Cn1cncn1)N/N=C/c1c2ccccc2cc2ccccc12`, the Potency entry is “inactive”.

Regarding `O=C(COC(=O)Cc1ccc(Br)cc1)Nc1ccc(N2CCOCC2)cc1`, the Potency result is “inactive”.

On to `Cc1ccccc1C1=NC(C(F)(F)F)(C(F)(F)F)c2c(n(-c3ccc(F)cc3)c(=O)[nH]c2=O)N1`, for which the Potency result is “inactive”.

Consider `O=S(=O)(Cc1ccccc1)c1nc2ccccc2n1Cc1ccccn1`, for which the Potency result is “inactive”.

For `Cc1csc2ncc(C(=O)N(Cc3ccccc3)c3ccccn3)c(=O)n12`, the Potency result was “inactive”.

For the compound `COC(=O)c1ccc(-c2c(-c3ccccc3)ncc3cc(OC)c(OC)cc23)cc1`, the Potency entry was “inactive”.

With `C=CCN(c1ccccc1C(=O)NCC(=O)OCC)S(=O)(=O)c1ccc(C)cc1`, the Potency entry was “inactive”.

With `CCc1cccc(C)c1NC(=O)COC(=O)CC1CCCC1`, the Potency result is “inactive”.

With `COc1ccc(CC(=O)NCc2nnc(SCC(=O)Nc3ncc(C)s3)n2C)cc1`, the Potency entry is “inactive”.

Regarding `Cc1ccc(C2(C)NC(=O)N(CC(=O)N3CC(=O)Nc4ccccc43)C2=O)cc1` (stereo unspecified), the Potency entry was “inactive”.

For `Cc1cccc(C)c1N1C(=O)CN(Cc2ccccc2)C1=S`, the Potency entry is “inactive”.

For the compound `O=C(NCc1ccccc1)C1CCCN(c2nc3ccsc3c(=O)s2)C1` (stereo unspecified), the Potency result is “inactive”.

`CCOC(=O)N/N=C1\CC(C)S(=O)(=O)c2ccc(Cl)cc21` (stereo unspecified): the Potency entry was “inactive”.

Consider `COCCn1c(SCC(=O)Nc2cc(OC)ccc2OC)nc2c(c1=O)SC(C)C2` (stereo unspecified), for which the Potency entry was “inactive”.

Take `Cc1cccc(N(C(=O)Cn2nnc(-c3ccc(C)o3)n2)C(C(=O)NC2CCCC2)c2ccncc2)c1` (stereo unspecified): the Potency result is “inactive”.

As to `COC(=O)C(C)n1cnc2c(nnn2-c2ccc(F)cc2)c1=O` (stereo unspecified), the Potency entry was “inactive”.

As for `NC(=O)c1ccsc1NC(=O)COC(=O)Cc1n[nH]c(=O)c2ccccc12`, the Potency result was “inactive”.

For `COc1ccccc1OCCn1c(SCC(N)=O)nc2ccccc21`, the Potency result is “inactive”.

As for `CCO[C@H]1OC(C(=O)N2CCCCCCC2)=C[C@@H](c2ccc(C(F)(F)F)cc2)[C@@H]1CCCO`, the Potency result is “inactive”.

For the compound `Cc1cc(OCCOc2cccc3cccnc23)c(C)cc1Cl`, the Potency entry was “inactive”.

Take `COc1ccc2c(c1)CCc1cn3ncc(C#N)c3nc1-2`: the Potency entry is “inactive”.

In the case of `COc1ccc(CC(NC(C)=O)C(=O)NC2CCN(C(=O)C3CC3)CC2)cc1OC` (stereo unspecified), the Potency result was “inactive”.

On to `Cn1cc(CCC(=O)NC2CC2)c2ccccc21`, for which the Potency entry was “inactive”.

With `CCOC(=O)C1=C(c2ccccc2)N=C2SCC(=O)N2C1c1ccc(O)c(OC)c1` (stereo unspecified), the Potency entry was “inactive”.

As for `Cc1cc(Cl)ccc1NC(=S)N1CCC(C(N)=O)(N2CCCCC2)CC1`, the Potency entry is “inactive”.

As for `CCc1ccc(-c2nc(SCC(=O)NC3CCCC3)n[nH]2)cc1`, the Potency entry is “inactive”.

On to `CCCOc1ccc(Cc2c(Cl)nc(SC)nc2NC)cc1`, for which the Potency entry is “inactive”.

Take `Cc1ccc(S(=O)(=O)NCCC(=O)NNC(=O)C2COc3ccccc3O2)cc1` (stereo unspecified): the Potency result is “inactive”.

As for `Cc1ccsc1C(=O)OCC(=O)NCCc1ccccc1`, the Potency result was “inactive”.

Consider `Cc1ccc(S(=O)(=O)N(C)CC(=O)NCCc2c[nH]c3ccccc23)cc1`, for which the Potency entry was “inactive”.

On to `CC1CCC(C(C)C)C(=O)/C1=C\c1ccc(NC(=O)CCC(=O)O)cc1` (stereo unspecified), for which the Potency result was “inactive”.

For the compound `COc1ccc(S(=O)(=O)N(C)CC(=O)N2CCCC2)cc1Cl`, the Potency entry was “inactive”.

Take `CCOc1ccc(N(CC(=O)NCCc2ccc(F)cc2)S(=O)(=O)c2ccccc2)cc1`: the Potency result was “inactive”.

Regarding `CCOC(=O)c1c(NC(=O)Cn2nc(C(F)(F)F)cc2C)sc2c1CCC2`, the Potency entry is “inactive”.

In the case of `CCC1SC(CC)C(=O)N(CC(=O)NC2CCCCC2)C1=O` (stereo unspecified), the Potency entry is “inactive”.

As to `Nc1ccc(Nc2cc(O)c3ncccc3c2)cc1`, the Potency entry was “inactive”.

`C/C(=N\NC(=O)c1cc2c(s1)CCC(C)C2)c1cccnc1` (stereo unspecified): the Potency entry was “inactive”.

`CCN1CCCC1CNC(=O)Cn1cnc2ccc(S(=O)(=O)N3CCC(C)CC3)cc2c1=O` (stereo unspecified): the Potency result was “inactive”.

As to `CC(=O)Nc1ccc(S(=O)(=O)Nc2ccc(-c3ccc4nnc(C)n4n3)cc2)cc1`, the Potency entry was “inactive”.

As to `COC(=O)CN1C(=O)C(C)(C)Oc2ccc(C(=O)Nc3cccc(OC)c3)cc21`, the Potency entry is “inactive”.

As for `COc1ccc(CS(=O)/C(Cl)=C(/Cl)C(=O)Nc2ccc(OC)nc2)cc1` (stereo unspecified), the Potency result is “inactive”.

`Cc1cc(C)c(C#N)c(SCC(=O)NN2CC(=O)N(c3ccccc3F)CC2=O)n1`: the Potency result was “inactive”.

In the case of `CCCn1c(C(Cc2ccccc2)NC(=O)COC)nc2ccccc21` (stereo unspecified), the Potency entry was “inactive”.

With `CC(OC(=O)CNS(=O)(=O)/C=C/c1ccccc1)C(=O)Nc1ccc(S(=O)(=O)N2CCCC2)cc1` (stereo unspecified), the Potency entry is “inactive”.

On to `CCOc1ccc(C(C)=O)cc1COC(=O)c1cnc(Cl)c(Cl)c1`, for which the Potency entry is “inactive”.

In the case of `Cc1ccc(S(=O)(=O)N2CCN(C(=O)CCC(=O)NC3CCCc4ccccc43)CC2)cc1` (stereo unspecified), the Potency entry is “inactive”.

Consider `CC1CCCCC1NC(=O)c1cc(=O)[nH]c2ccccc12` (stereo unspecified), for which the Potency entry is “inactive”.

`CC1CCC2(CC1)NC(=O)N(Cc1nnc(-c3cccs3)o1)C2=O` (stereo unspecified): the Potency entry was “inactive”.

On to `CCCOc1ccc(C2=CSC3=NCCN23)cc1Cl`, for which the Potency result was “inactive”.

As for `O=C(O)C1CCCN1S(=O)(=O)c1ccc2c(c1)CCC2` (stereo unspecified), the Potency entry was “inactive”.

Turning to `CCOC(=O)N1CCN(S(=O)(=O)N2CCCC(C(=O)NCCCN3CCC(C)CC3)C2)CC1` (stereo unspecified), the Potency entry is “inactive”.

These data come from PubChem BioAssay AID492947 (National Center for Advancing Translational Sciences (NCATS), 2010).
